# Data reported in PubChem BioAssay (NCATS).
# Records with an inconclusive call do not appear. Where a call stands in place of a potency, no number is given. Values without a mark were called inactive. Activity calls are given as the source filed them. Calls come from the whole dose curve; as a rule, active = well fitted inhibition curve with a large enough effect; inconclusive = small, poorly fitted or top-dose-only effect; inactive = flat fitted curve, though single readings scatter.
# Assays:
# [1] = qHTS profiling for inhibitors of Plasmodium falciparum proliferation (AID 504749); note: nearly all actives have a fitted effect of over 60% in size; details: P. falciparum in erythrocytes, SYBR Green DNA, 72 h, at 28.7 µM (top of the series)
# Summary of the method: (§1)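 Parasite proliferation within erythrocytes, 72 h exposure. Endpoint: SYBR Green I fluorescence after overnight lysis at room temperature. Controls: 0.29 uM artemisinin, DMSO.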
# 3D7 = experiment: as above; details: P. falciparum in erythrocytes, SYBR Green DNA, 72 h; series mostly up to 28.7 µM
# Summary of the method: as §1
# AA1029 = experiment: as above; details: P. falciparum in erythrocytes, SYBR Green DNA, 72 h; series mostly up to 28.7 µM
# Summary of the method: as §1
# ATS189 = experiment: as above; details: P. falciparum in erythrocytes, SYBR Green DNA, 72 h; series mostly up to 28.7 µM
# Summary of the method: as §1
# ATS95 = experiment: as above; details: P. falciparum in erythrocytes, SYBR Green DNA, 72 h; series mostly up to 28.7 µM
# Summary of the method: as §1
# C2A = experiment: as above; details: P. falciparum in erythrocytes, SYBR Green DNA, 72 h; series mostly up to 28.7 µM
# Summary of the method: as §1
# CP185 = experiment: as above; details: P. falciparum in erythrocytes, SYBR Green DNA, 72 h; series mostly up to 28.7 µM
# Summary of the method: as §1
# 7G8 = experiment: as above; details: P. falciparum in erythrocytes, SYBR Green DNA, 72 h; series mostly up to 28.7 µM
# Summary of the method: as §1
# AS120 = experiment: as above; details: P. falciparum in erythrocytes, SYBR Green DNA, 72 h; series mostly up to 28.7 µM
# Summary of the method: as §1
# Potency is the fitted concentration of half-maximal effect.
smiles,measurement,setting,value
CN1CCC(=C2c3ccccc3C=Cc3ccccc32)CC1,"activity, negative = inhibition",[1]; parasite line A,13.5%
same,"activity, negative = inhibition",[1]; parasite line B,3.94%
same,Potency,3D7,inactive
same,Potency,AA1029,inactive
same,Potency,ATS189,inactive
same,Potency,ATS95,inactive
same,Potency,C2A,inactive
same,Potency,CP185,inactive
CNCCCC12CCC(c3ccccc31)c1ccccc12,"activity, negative = inhibition",[1]; parasite line A,0.742%
same,"activity, negative = inhibition",[1]; parasite line B,-2.12%
same,Potency,3D7,inactive
same,Potency,7G8,10 µM (active)
same,Potency,AA1029,inactive
same,Potency,AS120,inactive
same,Potency,ATS189,inactive
same,Potency,C2A,inactive
same,Potency,CP185,inactive
Cc1ccc(-c2cc(C(F)(F)F)nn2-c2ccc(S(N)(=O)=O)cc2)cc1,Potency,CP185,inactive
Cn1ccc2cc3c(cc21)CCN3C(=O)Nc1cccnc1,Potency,7G8,8.91 µM (active)
